Test results published in PubChem BioAssay.
For part of these data: Entries with a potency or affinity are not part of this list. Active and inactive are the calls of the source.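 Rule for the calls, unless noted: active = calcium signal rise above buffer-control mean plus 5 SD in both duplicates, and also a hit in the primary screen; inactive = the rest.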

Columns and labels:
[1] = tested on: TRPC4 beta (transient receptor potential cation channel C4), mouse; experiment: TRPC4 cation channel opening, retest – cell-based, Fluo4 calcium, HEK293 TRPC4beta/mu-opioid, duplicates, 10 µM, confirmation (AID 2426;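 active = fluorescence ratio normalized to control raised more than 50% in primary screen plus both repeat runs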); conditions: Fluo4 calcium fluorescence, at 10 µM; active compounds read high
[2] = tested on: transient receptor potential cation channel C4 beta (TRPC4), mouse; experiment: TRPC4 cation channel opening, second retest – cell-based, second round, Fluo4, HEK293 TRPC4beta/mu-opioid, 1 µM, confirmation (AID 2461;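 active = primary screen active and over 50% activation in each of two duplicate runs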); conditions: Fluo4 calcium fluorescence, at 1 µM; active compounds read high
[3] = tested on: TRPC4 (transient receptor potential cation channel C4 beta), mouse; experiment: potentiation of DAMGO EC20 TRPC4 response – cell-based, second round, Fluo-4, HEK293 TRPC4beta/mu-opioid, 1 µM, confirmation (AID 2554;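 active = primary screen hit whose fluorescence ratio, in both repeats, exceeds the weak agonist control mean by 3 SD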); conditions: DAMGO EC20, Fluo-4 calcium flux, at 1 µM; active compounds read high
[4] = tested on: TRPC4 beta (transient receptor potential cation channel C4), mouse; experiment: potentiation of DAMGO EC20 TRPC4 response – cell-based, Fluo-4, HEK293 TRPC4beta/mu-opioid, confirmation (AID 2555;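 active = primary screen hit whose calcium fluorescence ratio, in both repeats, exceeds the weak agonist control mean by 3 SD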); conditions: DAMGO EC20, Fluo-4 calcium flux, at 10 µM; active compounds read high
[5] = biological target: Short transient receptor potential channel 4 (Mus musculus) (UniProt Q9QUQ5); experiment: blockers of DAMGO-evoked TRPC4 calcium flux – cell-based, Fluo4, HEK293 TRPC4beta/mu-opioid, confirmation (AID 2636;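 active = calcium signal cut by more than 3 SD below the full-agonist control yet still positive, in both repeats and the earlier primary screen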); conditions: at 10 µM; active compounds read high
[6] = biological target: Short transient receptor potential channel 4 (Mus musculus) (UniProt Q9QUQ5); experiment: blockers of DAMGO-evoked TRPC4 calcium flux – cell-based, second round, Fluo4, HEK293 TRPC4beta/mu-opioid, 1 µM, confirmation (AID 2637;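 active = calcium signal ratio cut to more than 3 SD under the fully stimulated control mean yet still positive, in both repeats and the primary screen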); conditions: at 1 µM; active compounds read high
[7] = biological target: Short transient receptor potential channel 4 (Mus musculus) (UniProt Q9QUQ5); experiment: calcium entry via TRPC4 opening agents – cell-based, HEK293 TRPC4/mu-opioid, Fluo-4 calcium, dose response (AID 434937;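 active = primary screen activator hit with a dose response curve and TRPC4 channel activation at any tested dose; inactive = no activation, no dose response, or not a primary hit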)
[8] = biological target: Short transient receptor potential channel 4 (Mus musculus) (UniProt Q9QUQ5); experiment: potentiation of DAMGO-evoked TRPC4 calcium signal – cell-based, HEK293 TRPC4/mu-opioid, Fluo-4 calcium, EC20 DAMGO, dose response (AID 434941;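 active = earlier screen potentiator hit that boosts the TRPC4 ion channel at some dose, with a dose response; inactive = no potentiation, no dose response, or not a prior hit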;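 note: calcium entry triggered by an EC20 dose of DAMGO at the co-expressed mu-opioid receptor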)
[9] = biological target: Short transient receptor potential channel 4 (Mus musculus) (UniProt Q9QUQ5); experiment: block of DAMGO-driven TRPC4 calcium entry – cell-based, HEK293 TRPC4/mu-opioid, Fluo-4 calcium, dose response (AID 434942;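 active = primary screen inhibitor hit that blocks the TRPC4 channel at some tested dose, yielding a dose curve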)
[10] = biological target: Short transient receptor potential channel 6 (Mus musculus) (UniProt Q61143); experiment: TRPC6 blockade by TRPC4 inhibitor hits – cell-based, HEK293, membrane potential dye, duplicate, selectivity assay for TRPC4 inhibitor project, confirmation (AID 434948;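 active = active in primary screen and both duplicates, each dropping signal beyond three positive-control SD with fluorescence still positive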); conditions: HEK293 TRPC6, membrane potential dye fluorescence, at 10 µM, stimulated with maximal-effect acetylcholine; active compounds read high
[11] = biological target: Short transient receptor potential channel 6 (Mus musculus) (UniProt Q61143); experiment: TRPC6 opening by TRPC4 activator hits – cell-based, HEK293, membrane potential dye, duplicate, selectivity assay for TRPC4 activator project, confirmation (AID 434950;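 active = membrane potential signal rise above negative control mean plus 3 SD in both duplicates, also active in the earlier TRPC4 screen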); conditions: HEK293 TRPC6, membrane potential fluorescence, at 10 µM; activation: active compounds read high; outcome: activation
[12] = biological target: Short transient receptor potential channel 6 (Mus musculus) (UniProt Q61143); experiment: positive modulators of mouse TRPC6 channel – HEK293 cells, membrane potential dye, duplicate, selectivity assay for TRPC4 potentiator project, confirmation (AID 434952;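 active = compound raising the membrane signal above positive-control mean plus 3 SD in both repeats, and a primary screen hit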); conditions: HEK293 TRPC6, membrane potential dye fluorescence, at 10 µM, maximal acetylcholine added after compound; active compounds read high
[13] = biological target: Short transient receptor potential channel 4 (Mus musculus) (UniProt Q9QUQ5); experiment: calcium flux activators in TRPC4/5HT1a cells, counter-screen for TRPC4 activator project, cell-based, second counter screen, HEK293 TRPC4/5HT1a, Fluo-4 (AID 434977); conditions: Fluo-4 calcium flux, at 10 µM; active compounds read high
[14] = serotonin-gated TRPC4 signal block – cell-based, second counter screen, HEK293 TRPC4/5HT1a, Fluo-4, counter-screen for TRPC4 inhibitor project, confirmation (AID 434978;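 active = primary screen active whose calcium signal fell more than 3 SD beyond the full-serotonin control mean in both duplicate plates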;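 note: serotonin given first at submaximal then at maximal dose after compound preincubation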); conditions: Fluo-4 calcium flux, at 10 µM, serotonin added to trigger calcium flux; active compounds read high
[15] = tested on: TRPC4 (mouse), co-expressed with 5HT1a in HEK293; experiment: enhancement of serotonin-evoked TRPC4 response – cell-based, second counter screen, HEK293 TRPC4/5HT1a, Fluo-4, counter-screen for TRPC4 potentiator project, confirmation (AID 434979;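 active = signal rise over 3 SD above mean of control wells given weak agonist, in both repeats and first screen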); conditions: Fluo-4 calcium flux, at 10 µM, serotonin added at its EC20 dose; active compounds read high
[16] = nonspecific calcium rise without TRPC4 – cell-based, HEK293 mu-opioid receptor line, counter-screen for TRPC4 activator project, confirmation (AID 449723;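 active = hit in primary screen, with calcium signal over 5 SD above buffer well mean in both duplicates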;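 note: counter screen cells carry the mu-opioid receptor alone and lack TRPC4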); conditions: HEK293 mu-opioid cells, Fluo-4 calcium fluorescence, at 10 µM; active compounds read high
[17] = nonspecific potentiation of DAMGO calcium response – cell-based, HEK293 mu-opioid receptor line, counter-screen for TRPC4 allosteric potentiator project, confirmation (AID 449724;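 active = calcium signal rise more than 3 SD above the low-dose agonist control mean, in both duplicate plates and the primary screen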); conditions: HEK293 mu-opioid receptor cells, Fluo-4 calcium flux, at 10 µM, compound added before EC20 DAMGO stimulus; active compounds read high
[18] = nonspecific flux increase, KCNQ1-free cells – parental CHO cells, counter-screen for KCNQ1 potentiator project (AID 493006;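 active = duplicate-averaged activation above buffer control mean plus 5 SD of those controls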;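 for activation: fluorescence ratio of max minus min over baseline after K+ and Tl+ depolarization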); conditions: parental CHO-K1 cells, FluxOR thallium flux, at 10 µM; active compounds read high
[19] = biological target: Potassium voltage-gated channel subfamily KQT member 1 (Homo sapiens) (UniProt P51787); experiment: enhancement of KCNQ1 channel thallium flux – FluxOR thallium flux, CHO cells, duplicates, confirmation (AID 493007;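 active = potentiation averaged over duplicate wells exceeding buffer-only control mean by more than 3 SD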;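 for outcome: cells depolarized by a potassium plus thallium sulfate stimulus after compound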;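 for potentiation: 0% = buffer-only wells and 100% = R-L3 activator control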); conditions: KCNQ1 cell line, FluxOR thallium flux fluorescence, at 10 µM; active compounds read high, % of reference activator effect, buffer zero
[20] = biological target: Potassium voltage-gated channel subfamily KQT member 2 (Rattus norvegicus) (UniProt O88943); experiment: KCNQ2 thallium flux enhancement – KCNQ2-CHO-K1 cells, selectivity assay for KCNQ1 potentiator project (AID 493009;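 active = mean duplicate potentiation above the buffer control mean plus 5 SD of buffer wells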;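 note: assay conditions were tuned for KCNQ1 rather than KCNQ2 modulators; signal is max minus min fluorescence divided by baseline after thallium stimulus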); conditions: FluxOR thallium flux fluorescence, at 10 µM; active compounds read high, scaled: buffer 0, activator control 100
Chain of Potassium voltage-gated channel subfamily KQT member 2 (Rattus norvegicus) (O88943 whole entry, looked up): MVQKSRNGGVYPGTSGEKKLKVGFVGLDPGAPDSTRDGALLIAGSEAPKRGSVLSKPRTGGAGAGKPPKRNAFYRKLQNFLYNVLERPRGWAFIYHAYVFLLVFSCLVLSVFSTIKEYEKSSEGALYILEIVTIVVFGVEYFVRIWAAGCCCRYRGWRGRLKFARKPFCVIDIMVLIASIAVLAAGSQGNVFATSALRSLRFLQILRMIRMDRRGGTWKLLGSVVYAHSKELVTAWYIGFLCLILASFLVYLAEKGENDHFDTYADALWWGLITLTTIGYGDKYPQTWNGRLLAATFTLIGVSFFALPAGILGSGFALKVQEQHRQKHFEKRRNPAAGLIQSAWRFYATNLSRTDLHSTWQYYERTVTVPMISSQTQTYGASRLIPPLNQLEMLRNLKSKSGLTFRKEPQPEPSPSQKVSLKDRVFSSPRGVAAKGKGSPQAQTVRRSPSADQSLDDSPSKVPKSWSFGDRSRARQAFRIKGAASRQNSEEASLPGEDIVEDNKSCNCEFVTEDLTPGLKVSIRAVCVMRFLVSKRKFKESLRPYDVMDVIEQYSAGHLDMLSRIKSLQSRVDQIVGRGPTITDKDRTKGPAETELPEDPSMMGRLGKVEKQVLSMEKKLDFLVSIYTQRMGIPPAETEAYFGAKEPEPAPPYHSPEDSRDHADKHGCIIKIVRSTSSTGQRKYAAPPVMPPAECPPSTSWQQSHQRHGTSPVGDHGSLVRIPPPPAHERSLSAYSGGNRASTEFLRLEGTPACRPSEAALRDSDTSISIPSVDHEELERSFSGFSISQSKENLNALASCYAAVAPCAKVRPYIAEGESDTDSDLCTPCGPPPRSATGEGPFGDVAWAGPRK

Chain of Short transient receptor potential channel 6 (Mus musculus) (Q61143 whole entry, looked up): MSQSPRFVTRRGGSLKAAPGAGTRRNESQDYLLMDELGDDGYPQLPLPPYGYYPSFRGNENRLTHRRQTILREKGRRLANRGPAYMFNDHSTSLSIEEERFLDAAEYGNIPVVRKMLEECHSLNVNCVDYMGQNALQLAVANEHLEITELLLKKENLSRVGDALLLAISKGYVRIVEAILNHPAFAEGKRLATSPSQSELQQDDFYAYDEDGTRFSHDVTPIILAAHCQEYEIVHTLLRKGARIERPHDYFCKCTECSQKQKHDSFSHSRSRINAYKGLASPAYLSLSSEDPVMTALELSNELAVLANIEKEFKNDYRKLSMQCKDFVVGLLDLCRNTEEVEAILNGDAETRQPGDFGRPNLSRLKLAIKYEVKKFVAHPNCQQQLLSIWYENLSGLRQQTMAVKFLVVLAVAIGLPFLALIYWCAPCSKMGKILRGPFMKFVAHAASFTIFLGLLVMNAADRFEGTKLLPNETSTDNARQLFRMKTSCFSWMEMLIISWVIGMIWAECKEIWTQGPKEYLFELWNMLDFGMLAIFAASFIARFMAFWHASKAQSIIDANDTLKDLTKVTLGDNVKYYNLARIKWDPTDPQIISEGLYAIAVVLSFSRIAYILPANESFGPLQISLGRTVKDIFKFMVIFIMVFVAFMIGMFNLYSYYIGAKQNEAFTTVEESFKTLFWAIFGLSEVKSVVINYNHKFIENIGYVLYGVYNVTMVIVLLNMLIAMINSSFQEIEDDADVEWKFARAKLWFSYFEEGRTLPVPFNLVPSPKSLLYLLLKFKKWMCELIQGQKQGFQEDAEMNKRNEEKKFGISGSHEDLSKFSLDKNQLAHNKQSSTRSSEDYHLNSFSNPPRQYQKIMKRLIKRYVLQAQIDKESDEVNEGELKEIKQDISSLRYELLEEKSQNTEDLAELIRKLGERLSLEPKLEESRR
Chain of Potassium voltage-gated channel subfamily KQT member 1 (Homo sapiens) (P51787 whole entry, looked up): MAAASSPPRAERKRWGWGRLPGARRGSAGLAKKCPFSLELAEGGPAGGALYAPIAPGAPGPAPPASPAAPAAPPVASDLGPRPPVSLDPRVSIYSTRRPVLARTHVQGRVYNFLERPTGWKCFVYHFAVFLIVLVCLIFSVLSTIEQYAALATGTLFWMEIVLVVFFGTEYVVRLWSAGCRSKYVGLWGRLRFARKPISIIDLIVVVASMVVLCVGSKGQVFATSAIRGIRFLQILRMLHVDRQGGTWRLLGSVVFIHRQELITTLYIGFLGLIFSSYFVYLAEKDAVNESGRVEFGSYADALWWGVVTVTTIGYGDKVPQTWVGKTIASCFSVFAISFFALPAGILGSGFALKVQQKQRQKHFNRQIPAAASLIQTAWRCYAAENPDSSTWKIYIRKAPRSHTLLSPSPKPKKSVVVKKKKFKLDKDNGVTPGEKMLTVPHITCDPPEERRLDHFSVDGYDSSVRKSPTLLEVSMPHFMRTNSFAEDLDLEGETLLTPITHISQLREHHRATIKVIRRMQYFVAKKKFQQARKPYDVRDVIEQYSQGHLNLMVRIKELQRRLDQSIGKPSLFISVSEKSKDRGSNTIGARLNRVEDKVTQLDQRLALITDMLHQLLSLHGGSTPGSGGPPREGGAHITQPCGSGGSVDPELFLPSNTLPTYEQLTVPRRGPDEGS
Chain of Short transient receptor potential channel 4 (Mus musculus) (Q9QUQ5 whole entry, looked up): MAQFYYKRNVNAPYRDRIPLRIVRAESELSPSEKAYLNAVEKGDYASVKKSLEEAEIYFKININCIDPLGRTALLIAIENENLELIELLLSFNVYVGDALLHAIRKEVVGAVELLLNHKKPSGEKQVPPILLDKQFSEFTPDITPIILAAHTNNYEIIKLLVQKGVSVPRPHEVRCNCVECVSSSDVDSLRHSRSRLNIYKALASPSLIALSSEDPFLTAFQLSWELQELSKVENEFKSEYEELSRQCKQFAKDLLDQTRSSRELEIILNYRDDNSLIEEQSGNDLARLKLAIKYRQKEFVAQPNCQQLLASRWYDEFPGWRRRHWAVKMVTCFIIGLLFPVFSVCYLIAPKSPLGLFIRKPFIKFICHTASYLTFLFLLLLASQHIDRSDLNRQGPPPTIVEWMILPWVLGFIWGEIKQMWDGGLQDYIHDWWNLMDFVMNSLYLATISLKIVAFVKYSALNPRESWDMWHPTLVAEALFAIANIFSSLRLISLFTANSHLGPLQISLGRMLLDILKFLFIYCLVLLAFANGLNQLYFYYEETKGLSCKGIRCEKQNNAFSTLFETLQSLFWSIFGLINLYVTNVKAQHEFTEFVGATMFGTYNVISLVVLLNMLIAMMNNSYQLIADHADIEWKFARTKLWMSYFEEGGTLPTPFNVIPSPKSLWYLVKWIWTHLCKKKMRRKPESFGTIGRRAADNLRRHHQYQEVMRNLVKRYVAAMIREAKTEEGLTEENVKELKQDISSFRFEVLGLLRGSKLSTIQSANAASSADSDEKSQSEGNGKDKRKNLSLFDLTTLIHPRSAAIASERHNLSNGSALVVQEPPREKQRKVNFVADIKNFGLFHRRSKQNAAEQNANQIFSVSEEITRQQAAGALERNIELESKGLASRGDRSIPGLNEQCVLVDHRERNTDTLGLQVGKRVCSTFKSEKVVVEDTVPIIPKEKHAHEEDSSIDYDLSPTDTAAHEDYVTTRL

Structure (SMILES): CCN(CC)c1ncnc2sc3c(c12)CCC3
- outcome [1]: inactive
- outcome [2]: inactive
- outcome [3]: inactive
- outcome [4]: inactive
- outcome [5]: inactive
- outcome [6]: inactive
- outcome [7]: inactive
- outcome [8]: inactive
- outcome [9]: inactive
- outcome [10]: inactive
- outcome [11]: inactive
- outcome [12]: inactive
- outcome [13]: inactive
- outcome [14]: inactive
- outcome [15]: inactive
- outcome [16]: inactive
- outcome [17]: inactive
- outcome [18]: inactive
- outcome [19]: inactive
- outcome [20]: inactive

Structure (SMILES): COc1cc(NC(=O)CSc2ncnc3sc4c(c23)CCC(C)C4)c(C(=O)O)cc1OC (centres undefined)
- outcome [1]: inactive
- outcome [2]: inactive
- outcome [3]: inactive
- outcome [4]: inactive
- inhibition [5]: 91% (active)
- outcome [6]: inactive
- outcome [7]: inactive
- outcome [8]: inactive
- outcome [9]: inactive
- outcome [10]: inactive
- outcome [11]: inactive
- outcome [12]: inactive
- outcome [13]: inactive
- outcome [14]: inactive
- outcome [15]: inactive
- outcome [16]: inactive
- outcome [17]: inactive
- activation [18]: 450% (active)
- potentiation [19]: 297% (active)
- potentiation [20]: 506% (active)

Structure (SMILES): c1ccc(Cc2nc3ccccc3n2Cc2ccccc2)cc1
- outcome [1]: inactive
- outcome [2]: inactive
- outcome [3]: inactive
- outcome [4]: inactive
- outcome [5]: inactive
- outcome [6]: inactive
- outcome [7]: inactive
- outcome [8]: inactive
- outcome [9]: inactive
- outcome [10]: inactive
- outcome [11]: inactive
- outcome [12]: inactive
- outcome [13]: inactive
- outcome [14]: inactive
- outcome [15]: inactive
- outcome [16]: inactive
- outcome [17]: inactive

Structure (SMILES): Cc1cc(C)c2c(=O)n(CC(=O)Nc3cccc(Cl)c3C)sc2n1
- outcome [1]: inactive
- outcome [2]: inactive
- outcome [3]: inactive
- potentiation [4]: 14% (active)
- outcome [5]: inactive
- outcome [6]: inactive
- outcome [7]: inactive
- outcome [8]: inactive
- outcome [9]: inactive
- outcome [10]: inactive
- outcome [11]: inactive
- outcome [12]: inactive
- outcome [13]: inactive
- outcome [14]: inactive
- potentiation [15]: 9.63% (active)
- outcome [16]: inactive
- outcome [17]: inactive
- outcome [18]: inactive
- outcome [19]: inactive
- outcome [20]: inactive

Structure (SMILES): CCCCN(CC)CCCNC(=O)c1cc2cc3ccc(C)cc3nc2o1
- outcome [1]: inactive
- outcome [2]: inactive
- potentiation [3]: 19% (active)
- outcome [4]: inactive
- outcome [5]: inactive
- outcome [6]: inactive
- outcome [7]: inactive
- outcome [8]: inactive
- outcome [9]: inactive
- outcome [10]: inactive
- outcome [11]: inactive
- outcome [12]: inactive
- outcome [13]: inactive
- outcome [14]: inactive
- potentiation [15]: 21.8% (active)
- outcome [16]: inactive
- outcome [17]: inactive
- outcome [18]: inactive
- outcome [19]: inactive
- outcome [20]: inactive

Structure (SMILES): CCOc1ccc(CCNC(=O)c2ccc3c(=O)[nH]c4c(C(=O)NC(C)C)sc(=S)n4c3c2)cc1
- outcome [1]: inactive
- outcome [2]: inactive
- potentiation [3]: 9% (active)
- potentiation [4]: 11% (active)
- outcome [5]: inactive
- outcome [6]: inactive
- outcome [7]: inactive
- outcome [8]: inactive
- outcome [9]: inactive
- outcome [10]: inactive
- outcome [11]: inactive
- outcome [12]: inactive
- outcome [13]: inactive
- outcome [14]: inactive
- potentiation [15]: 7.91% (active)
- outcome [16]: inactive
- outcome [17]: inactive
